Potency and outcome data for 28 compounds are collected here from PubChem BioAssay (Tox21).

Inconclusive results are not listed. Calls of active or inactive are those of the source. Unless noted, the call rests on the fitted dose curve; in most records, active means well fitted curve in the direction sought with a large enough effect in the repeat runs; inconclusive means weak or mixed curves; inactive means no such curve, though single readings can be large; an effect the other way counts as inactive or inconclusive.

Test [1] in a line: qHTS assay to identify small molecule agonists of the peroxisome proliferator-activated receptor delta (PPARd) signaling pathway - cell viability counter screen (AID 743211). Further: nearly all actives have a fitted effect of over 55% in size. Further: potency means the concentration at half of the fitted maximal effect. An outline of the steps:
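HEK293H PPARd-bla, 3000 cells/well; 5 h preincubation 37C/5% CO2; cpd in DMSO, 17 h 37C; B/G FRET substrate 2 h RT; CellTiter-Glo 30 min RT, luminescence.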
For orientation: Quantitative high-throughput screening tests each substance at several concentrations.

Test [2] in a line: qHTS assay to identify small molecule antagonists of the peroxisome proliferator-activated receptor delta (PPARd) signaling pathway - cell viability counter screen (AID 743213). Further: nearly all actives have a fitted effect of over 50% in size. Further: potency means the concentration at half of the fitted maximal effect. An outline of the steps:
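CellTiter-Glo was added to PPARd-bla HEK293H wells following 17 h compound treatment in the presence of 300 nM L165041. Luminescence was recorded after 30 min at room temperature.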

Test [3] has as its target Peroxisome proliferator-activated receptor delta (Homo sapiens) (UniProt Q03181). As to the kind of experiment: qHTS assay to identify small molecule antagonists of the peroxisome proliferator-activated receptor delta (PPARd) signaling pathway (AID 743215; active means well fitted inhibition curve with a large enough effect in the signal ratio in the repeat runs, not every such curve was filed as active; the % refers to the signal ratio;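 further: cells stimulated with agonist L165041 at 300 nM final during compound exposure; series mostly up to about 62 µM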). An outline of the steps:
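Agonist L165041 (300 nM final) added with compound to PPARd-bla HEK293H UAS-bla reporter cells; 17 h incubation at 37 C. Read-out: LiveBLAzer FRET substrate, 2 h at room temperature, fluorescence intensity.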

Test [4] addresses Bile acid receptor (Homo sapiens) (UniProt Q96RI1). As to the kind of experiment: qHTS assay to identify small molecule antagonists of the farnesoid-X-receptor (FXR) signaling pathway (AID 743217; active means well fitted inhibition curve with a large enough effect in the signal ratio in the repeat runs, not every such curve was filed as active; the % refers to the signal ratio; further: potency means the concentration at half of the fitted maximal effect). In outline: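 Antagonist mode: chenodeoxycholic acid at 50 uM final stimulates a UAS-driven beta-lactamase reporter in HEK 293T FXR-bla cells during 16 h, 37C compound exposure. Read-out is FRET substrate fluorescence after 2 h at room temperature.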

Test [5] in a line: qHTS assay to identify small molecule agonists of the farnesoid-X-receptor (FXR) signaling pathway - cell viability counter screen (AID 743218). Further: nearly all actives have a fitted effect of over 45% in size. Further: potency means the concentration at half of the fitted maximal effect. An outline of the steps:
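Viability counter screen in the same wells: CellTiter-Glo luminescence, 30 min room-temperature incubation, measured after the beta-lactamase read. Cells were GeneBLAzer FXR-UAS-bla HEK 293T, compound-treated 16 h at 37C.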

For test [6], the target named is Bile acid receptor (Homo sapiens) (UniProt Q96RI1). As to the kind of experiment: qHTS assay to identify small molecule agonists of the farnesoid-X-receptor (FXR) signaling pathway (AID 743220; active means well fitted activation curve with a large enough effect in the signal ratio in the repeat runs, not every such curve was filed as active; the % refers to the signal ratio). An outline of the steps:
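FXR-UAS-bla HEK 293T cells carrying a UAS-driven beta-lactamase reporter were plated for 5 h at 37C/5% CO2, then exposed to DMSO-dissolved Tox21 10K compounds for 16 h at 37C. A LiveBLAzer B/G FRET substrate was loaded for 2 h at room temperature before fluorescence reading.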

The nature of test [7]: qHTS assay to identify small molecule antagonists of the farnesoid-X-receptor (FXR) signaling pathway - cell viability counter screen (AID 743221; active means well fitted cell-killing curve with a large enough effect in the repeat runs, not every such curve was filed as active; further: nearly all actives have a fitted effect of over 50% in size). An outline of the steps:
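Luminescence from CellTiter-Glo measures cytotoxicity in GeneBLAzer FXR-UAS-bla HEK 293T cells. Cells were exposed to compounds with 50 uM chenodeoxycholic acid (final) for 16 h at 37 C, in wells also used for the reporter readout.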

In test [8] the target is Vitamin D3 receptor (Homo sapiens) (UniProt P11473). As to the kind of experiment: qHTS assay to identify small molecule agonists of the vitamin D receptor (VDR) signaling pathway (AID 743222; calls by dose curve). In outline: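 Agonist mode, beta-lactamase reporter: fluorescence from LiveBLAzer B/G FRET substrate (2 h, room temperature) read after 16 h compound treatment at 37 C of VDR-bla cells, which were pre-incubated 4 h after seeding.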

For test [9] the target is unchanged. As to the kind of experiment: qHTS assay to identify small molecule antagonists of the vitamin D receptor (VDR) signaling pathway (AID 743223; active means well fitted inhibition curve with a large enough effect in the signal ratio in the repeat runs, not every such curve was filed as active; the % refers to the signal ratio). An outline of the steps:
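Antagonist mode uses 1alpha,25-dihydroxyvitamin D3 at 3 nM final as stimulus. VDR-bla cells receive compounds in DMSO, incubate 16 h at 37C, then a beta-lactamase FRET substrate for 2 h at room temperature before fluorescence measurement.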

The target of test [10] is Peroxisome proliferator-activated receptor delta (Homo sapiens) (UniProt Q03181). As to the kind of experiment: qHTS assay to identify small molecule agonists of the peroxisome proliferator-activated receptor delta (PPARd) signaling pathway (AID 743212; calls by dose curve). An outline of the steps:
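Read-out: beta-lactamase FRET fluorescence after 2 h room-temperature incubation with LiveBLAzer B/G substrate. Cells were HEK293H carrying a UAS-bla reporter for PPARd, treated at 37 C with DMSO-dissolved compounds.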

Chain of Peroxisome proliferator-activated receptor delta (Homo sapiens) (Q03181 whole entry, looked up): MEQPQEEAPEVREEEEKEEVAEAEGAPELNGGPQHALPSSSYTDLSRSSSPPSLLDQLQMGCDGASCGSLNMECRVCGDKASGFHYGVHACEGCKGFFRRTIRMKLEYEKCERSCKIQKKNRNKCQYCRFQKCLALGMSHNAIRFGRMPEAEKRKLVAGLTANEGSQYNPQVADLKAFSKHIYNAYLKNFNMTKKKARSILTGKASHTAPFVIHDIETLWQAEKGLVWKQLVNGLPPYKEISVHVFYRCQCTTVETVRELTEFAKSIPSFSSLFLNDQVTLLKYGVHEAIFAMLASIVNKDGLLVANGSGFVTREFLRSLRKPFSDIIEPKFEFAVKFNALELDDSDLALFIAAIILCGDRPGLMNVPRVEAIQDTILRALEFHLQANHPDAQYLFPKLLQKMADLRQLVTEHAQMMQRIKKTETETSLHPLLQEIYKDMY
Chain of Vitamin D3 receptor (Homo sapiens) (P11473 whole entry, looked up): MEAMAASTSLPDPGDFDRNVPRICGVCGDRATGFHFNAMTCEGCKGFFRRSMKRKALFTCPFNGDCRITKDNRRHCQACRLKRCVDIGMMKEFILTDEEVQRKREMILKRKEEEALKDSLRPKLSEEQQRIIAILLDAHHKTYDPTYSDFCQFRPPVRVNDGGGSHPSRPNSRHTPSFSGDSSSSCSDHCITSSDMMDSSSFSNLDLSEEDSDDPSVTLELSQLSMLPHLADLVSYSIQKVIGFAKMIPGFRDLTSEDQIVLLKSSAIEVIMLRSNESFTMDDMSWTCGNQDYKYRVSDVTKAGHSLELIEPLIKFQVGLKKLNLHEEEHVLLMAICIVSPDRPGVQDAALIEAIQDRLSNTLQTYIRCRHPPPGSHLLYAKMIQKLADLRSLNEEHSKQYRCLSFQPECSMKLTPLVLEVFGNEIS
Chain of Bile acid receptor (Homo sapiens) (Q96RI1 whole entry, looked up): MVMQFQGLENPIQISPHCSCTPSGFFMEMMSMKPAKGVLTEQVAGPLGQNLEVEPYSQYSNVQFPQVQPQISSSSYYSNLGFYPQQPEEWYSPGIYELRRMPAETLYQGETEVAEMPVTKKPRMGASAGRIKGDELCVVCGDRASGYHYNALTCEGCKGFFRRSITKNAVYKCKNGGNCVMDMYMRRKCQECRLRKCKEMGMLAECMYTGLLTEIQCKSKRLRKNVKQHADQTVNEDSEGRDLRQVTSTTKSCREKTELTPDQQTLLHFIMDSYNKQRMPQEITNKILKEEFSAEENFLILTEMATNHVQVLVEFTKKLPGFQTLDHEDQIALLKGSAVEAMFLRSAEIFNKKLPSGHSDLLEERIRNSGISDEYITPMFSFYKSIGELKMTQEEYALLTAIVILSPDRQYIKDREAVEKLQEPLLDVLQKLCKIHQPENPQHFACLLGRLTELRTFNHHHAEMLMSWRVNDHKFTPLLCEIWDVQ

For `O=C(CCCCCCCCC#CI)Oc1ccccc1`, the Potency entry in [1], in test [2], in test [3], in test [4], in [5] and in test [6] was “inactive” each time. The Potency result in test [7] is “inactive”. Further, the result in [8] and in [9] was inactive.
Turning to `CCn1nc(C)c2c1C(=O)NCC(c1ccc(O)cc1)=N2`, the Potency entry in test [1], in [10], in [2], in test [5] and in test [7] was “inactive” throughout. The compound was classed as inactive in test [8].
Consider `CC(=O)[C@H]1CC[C@H]2[C@@H]3C[C@H](C)C4=CC(=O)CC[C@]4(C)[C@H]3[C@@H](O)C[C@]12C`, for which the Potency entry in [1], in test [10], in test [2], in test [4], in test [5] and in [6] was “inactive” in each case. Also, the Potency entry in [7] is “inactive”. Moreover, the call in test [9] was inactive.
As for `CO[Si](C)(OC)OC`, the Potency result in test [1], in test [10], in test [2], in test [5], in test [6] and in test [7] was “inactive” in each case. Moreover, in [9], the compound was called inactive.
Regarding `CCCCC(CC)C(=O)OCCOCCOCCOCCOC(=O)C(CC)CCCC` (stereo unspecified), the Potency entry in test [1], in [10], in test [2], in test [4], in test [6] and in [7] was “inactive” in each case. The outcome in [8] and in [9] was inactive.
Regarding `CCCCC(CC)COC(=O)COc1ccc(Cl)cc1C` (stereo unspecified), the Potency result in [1], in test [10], in test [2], in test [5], in test [6] and in test [7] was “inactive” each time. Moreover, the compound was called inactive in test [9].
Take `C[Si]1(C)O[Si](C)(C)O[Si](C)(C)O1`: the Potency entry in [1], in test [10], in test [2], in [5] and in [7] was “inactive” throughout. In addition, the call in [8] and in test [9] was inactive.
Consider `CC[C@H](NC(=O)c1cc(F)ccc1NS(=O)(=O)c1cccc2cccnc12)c1ccccc1`, for which the Potency entry in test [1], in test [10], in test [5], in test [6] and in test [7] was “inactive” in each case. In test [9], the compound was called inactive.
In the case of `CCCCC/C(=C\c1ccccc1)CO`, the Potency result in [1], in test [10], in [4], in test [5], in test [6] and in [7] was “inactive” each time. In addition, the result in test [8] and in test [9] was inactive.
With `Cc1oc(C)c(C(=O)Nc2ccccc2)c1C`, the Potency entry in test [1], in test [10] and in test [5] was “inactive” each time. Besides, the result in [8] and in test [9] was inactive.
As to `O=C(O)c1c(O)c(-c2ccccc2)nc2ccccc12`, the Potency entry in test [1], in test [10], in test [2], in test [6] and in [7] was “inactive” throughout. In test [4], the Potency was 16.8 µM (active). Besides, the outcome in [9] was inactive.
Turning to `CN1CCN(c2c(F)cc3c(=O)c(C(=O)O)cn4c3c2OCN4C)CC1`, the Potency entry in test [1], in test [10], in test [3] and in test [7] was “inactive” throughout.
As for `O=c1[nH]c2ccc(S(=O)CCN3CCC(Cc4ccc(F)cc4)CC3)cc2o1` (stereo unspecified), the Potency result in test [1], in test [2], in test [3] and in test [7] was “inactive” throughout.
`COc1ccc(CCC(=O)c2c(O)cc(O[C@@H]3O[C@H](CO)[C@@H](O)[C@H](O)[C@H]3O[C@@H]3O[C@@H](C)[C@H](O)[C@@H](O)[C@H]3O)cc2O)cc1O`: the Potency result in test [1], in [2], in [5] and in [7] was “inactive” in each case. Also, the call in [8] and in [9] was inactive.
On to `N#C/C(=C1\SCC(c2ccccc2Cl)S1)n1ccnc1` (stereo unspecified), for which the Potency result in test [1], in [2], in [3], in test [5] and in test [7] was “inactive” throughout.
For `Cc1cc(O)c2c(O)c3c(O)cccc3cc2c1`, the Potency entry in test [1], in test [2], in test [4], in test [5] and in [7] was “inactive” each time.
As to `CC1(C)O[C@@H]2C[C@H]3[C@@H]4CCC5=CC(=O)C=C[C@]5(C)[C@H]4[C@@H](O)C[C@]3(C)[C@]2(C(=O)CO)O1`, the Potency entry in test [1], in test [2], in test [5] and in test [7] was “inactive” throughout. The call in test [8] and in [9] was inactive.
For `CCN(Cc1cccc(S(=O)(=O)O)c1)c1ccc(C(=C2C=CC(=[N+](CC)Cc3cccc(S(=O)(=O)[O-])c3)C=C2)c2ccccc2)cc1`, the Potency entry in test [1], in test [2], in [5] and in test [7] was “inactive” throughout.
As to `N#C/C(=C1/SC[C@@H](c2ccc(Cl)cc2Cl)S1)n1ccnc1`, the Potency result in test [1], in [2], in test [5] and in test [7] was “inactive” each time.
In the case of `COc1ccc(C(=O)c2cccc(O)c2)c(OC)c1`, the Potency entry in test [1], in test [2], in test [5] and in test [7] was “inactive” in each case. Moreover, the call in [8] and in test [9] was inactive.
With `CNCCCC1c2ccccc2C=Cc2ccccc21`, the Potency is 10.6 µM (active) in [1], 23.7 µM (active) in [2] and 23.7 µM (active) in test [5]. In addition, the compound was classed as inactive in test [9].
With `O=S1OCCO1`, the Potency result in [1], in test [2], in test [5] and in [7] was “inactive” each time. Also, the compound was called inactive in [9].
`CCCCN(CCCC)CCCOC(=O)c1ccc(N)cc1`: the Potency entry in test [1], in test [2], in [4], in test [5] and in test [7] was “inactive” throughout.
With `O=C(N[C@@H](c1ccccc1)[C@@H]1CCCCN1)c1cccc(C(F)(F)F)c1Cl`, the Potency in test [1] is 27.5 µM (active); in test [2], 27.5 µM (active); in test [5], 43.6 µM (active). In addition, the Potency result in test [6] and in [7] was “inactive” each time. For the same compound, the compound was classed as inactive in test [9].
With `C=CC(=O)NCOCC(C)C`, the Potency entry in test [1], in [2], in [4], in test [5] and in [6] was “inactive” throughout.
Consider `O=C(c1ccc(O)cc1)c1ccc(Cl)cc1`, for which the Potency entry in test [1], in [2], in test [4], in [5], in test [6] and in [7] was “inactive” throughout. The result in test [8] was inactive.
Turning to `CCCCCCCCCCOS(=O)(=O)O`, the Potency result in test [1], in test [2], in test [4], in test [6] and in test [7] was “inactive” throughout. In addition, the call in test [9] was inactive.
`CC(C)c1nnc2ccc(-c3ocnc3-c3cc(F)ccc3F)cn12`: the Potency result in test [1], in test [2], in test [5], in test [6] and in test [7] was “inactive” each time. In addition, in test [9], the compound was classed as inactive.
